Results on 80 compounds are retold here after PubChem BioAssay AID651658 (Broad Institute, 2012).

In all, about 340,000 compounds went through this assay and about 5,100 (1.5%) were called active.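 Rule for the calls: active = mean Tm shift, scaled 0 neutral to 100 positive control, at about 1.3% or above, every replicate too (limit read from the data); inconclusive = no clear call, values can overlap the other calls; inactive = the rest.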 The entries come from a sample that favours actives as a whole.

Chain of Fibroblast growth factor 22 (Homo sapiens) (Q9HCT0 whole entry, looked up): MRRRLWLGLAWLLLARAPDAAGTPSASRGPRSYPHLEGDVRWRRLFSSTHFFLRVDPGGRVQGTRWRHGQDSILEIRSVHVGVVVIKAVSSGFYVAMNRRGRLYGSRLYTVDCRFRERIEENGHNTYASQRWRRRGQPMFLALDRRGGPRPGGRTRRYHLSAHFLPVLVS

The test addresses Fibroblast growth factor 22 (Homo sapiens) (UniProt Q9HCT0). The test can be described thus: FGF22 ligand-induced thermal stabilization – biophysical, thermal shift, single point, FGF22 synaptogenesis inhibitor project, primary screen (AID 651658). The conditions noted are these: recombinant FGF22 thermal shift, SYPRO orange fluorescence; at 9.99 µM; active compounds read high; percent of sucrose octasulfate shift, DMSO zero.
For the compound `CCCNC(=O)Nc1ccc2c(c1)OC[C@@H](C)N(CCC)C[C@H](C)[C@@H](OC)CN(C)C2=O`, the activity (Tm shift, normalised) was 0.109% (inactive). In the case of `COCC(=O)N1[C@H](CO)[C@@H](c2ccccc2)C12CN(Cc1cc(F)ccc1F)C2`, the activity (Tm shift, normalised) is -0.224% (inactive). Turning to `O=C(NCC[C@H]1CC[C@@H](NC(=O)C2CCCC2)[C@@H](CO)O1)c1cc(Cl)cc(Cl)c1`, the activity (Tm shift, normalised) is 0.127% (inactive). Then `Brc1cc(/C=N/n2cnnc2)oc1Br`, with -0.235% (inactive); and `CN(C)C(=O)C[C@H]1CC[C@H](NC(=O)NC2CCCC2)[C@@H](CO)O1`, with -0.127% (inactive); and `CCNC(=O)C1(C)CCCN(C(=O)c2ccc3ccccc3n2)C1` (stereo not given), with -0.027% (inactive). Next, `CCC(C)N(C(=O)COC(=O)C1C(C(=O)OC)=C(C)NC(C)=C1C(=O)OC)C1CCS(=O)(=O)C1` (stereo not given): 43.2% (active); `Cc1cc(NS(=O)(=O)c2ccc(NC(=O)c3cccc(OC(F)F)c3)cc2)nc(C)n1`: 0.163% (inactive). Next, `O=C(CNC(=O)c1ccco1)NNC(=O)c1ccc(Br)cc1`: -0.466% (inactive); `Cc1c(-c2ccccc2)n[nH]c1C(=O)N=Nc1c(O)[nH]c2ccccc12`: 0.025% (inactive). As to `NC(=O)N1CCc2ccccc21`, the activity (Tm shift, normalised) is 43.1% (active). Next, `Cc1ccc(CNC(=O)Cc2cn(C)c3ccccc23)cc1`: -0.058% (inactive); `Cc1ccc(C(=O)NNC(=O)c2ccc3c(c2)OCCO3)cc1`: -0.233% (inactive); `O=C1C[C@@](C(=O)NCC(F)(F)F)(c2ccc([N+](=O)[O-])cc2)[C@@H](c2ccc(CO)cc2I)N1C1CCCCC1`: 0.18% (inactive). Then `O=C(Nc1ccccc1)N1C[C@@H]2[C@H](c3ccccc31)[C@H](CO)N2C(=O)c1ccccn1`, with -1.73% (inactive); and `COCc1c(N)c(C)nc(Cl)c1C#N`, with 43% (active). Then `Cc1ccc(CN2CCN(/N=C/c3cccnc3)CC2)c(C)c1`, with 0.311% (inactive); and `O=C(Nc1ccc(F)cc1)C(=O)c1cn(CC(=O)N2CCOCC2)c2ccccc12`, with -0.305% (inactive); and `CCOc1ccc(CN2CCN(CCCc3ccccc3)C(CCO)C2)cc1` (stereo not given), with -0.164% (inactive). With `Cc1ccc(NC(=O)C(c2ccccc2)N2CCN(C(=O)c3ccco3)CC2)cc1` (stereo not given), the activity (Tm shift, normalised) is -0.162% (inactive). Next, `O=C(C[C@H]1C=C[C@H](NC(=O)CC2CC2)[C@H](CO)O1)NCc1ccc(Cl)cc1`: -0.113% (inactive). Next, `CN1CCN(/N=C/c2ccc(C#N)cc2)CC1`: 0.346% (inactive); `COc1ccccc1C(=O)NNC(=O)c1ccc(NC(=O)c2ccccc2)cc1`: 1.4% (active). Then `C/C(CC(=O)Nc1cccc(F)c1)=N\NC(=O)C(=O)NC1CCCCC1`, with 43.7% (active).

As for `COc1cc(C(=O)OCc2cc(=O)n3ccsc3n2)ccc1OC(C)C`, the activity (Tm shift, normalised) was 0.144% (inactive). Next, `O=C(NC(=S)N1CCc2ccccc21)c1ccco1`: 0.306% (inactive). For `O=C(O)CCC(=O)N(Cc1ccccc1)Cc1ccccc1`, the activity (Tm shift, normalised) is -0.007% (inactive). Next, `COc1ccc2c3c([nH]c2c1)[C@@H](CO)N(C(=O)Nc1cccc(F)c1)CC31CCN(S(=O)(=O)c2ccccc2)CC1`: -0.126% (inactive); `COc1ccc(CCN2C(=O)[C@@]3(Cc4ccccc42)c2ccccc2C(=O)N(Cc2ccccc2C(F)(F)F)[C@H]3c2ccc(CO)cc2)cc1`: -0.145% (inactive); `O=C(C1CCOCC1)N1CC2(C1)[C@H](c1ccccc1)[C@H](CO)N2Cc1ccc(Cl)cc1`: -0.232% (inactive). Then `C[C@@H]1CN([C@H](C)CO)C(=O)c2cc(N(C)C)ccc2O[C@@H]1CN(C)S(C)(=O)=O`, with -0.284% (inactive).

As to `OCCN1CCN(C(=S)c2ccc(-c3ccccc3)cc2)CC1`, the activity (Tm shift, normalised) is -0.171% (inactive). Then `CCCNS(=O)(=O)c1ccc(CCC(=O)N2CCCC2)cc1`, with 43% (active). Then `CCc1cc2cc(OC)ccc2nc1SCC(=O)Nc1cc(OC)c(OC)cc1C(=O)O`, with 43.1% (active); and `CCN(CC)N=Nc1cccc(NC(C)=O)c1`, with 0.992% (inactive); and `COc1ccc(CN2CCN(C(=O)c3cc(C4CC4)nn3-c3ccccc3)CC2)cc1F`, with -0.038% (inactive).

In the case of `Cc1ccc(S(=O)(=O)Nc2ccc(F)c(S(=O)(=O)N3CCOCC3)c2)cc1`, the activity (Tm shift, normalised) was 43.3% (active). Then `O=C(COC(=O)c1ccc2c(c1)OCCO2)NCc1ccccc1Cl`, with -0.43% (inactive).

Regarding `CO[C@@H]1CN(C)C(=O)c2ccc(NC(=O)C3CCC3)cc2OC[C@H](C)NC[C@H]1C`, the activity (Tm shift, normalised) was -0.059% (inactive).

As for `COc1ccc(Cn2c(=O)oc3ccccc32)cc1`, the activity (Tm shift, normalised) was -0.205% (inactive). Next, `C[C@H](CO)N1C[C@H](C)[C@@H](CN(C)CC2CC2)Oc2ccc(NC(=O)CCCN(C)C)cc2CC1=O`: -0.128% (inactive); `CC(C)c1cn([C@H]2C[C@@H]3O[C@H](CO)CC[C@@H]3O[C@@H]2CCc2ccc(C#CC3CCCCC3)cc2)nn1`: 0.095% (inactive). `CCCc1cc(=O)[nH]c(SCC(=O)Nc2ccc(C(=O)Nc3ccccc3OC)cc2)n1`: the activity (Tm shift, normalised) is -0.412% (inactive). Next, `Cc1ccc(SCCC(=O)NCc2ccccn2)cc1`: 0.257% (inactive). Next, `OCC1(Cc2ccccc2)CCN(Cc2cc3ccccc3o2)CC1`: 42.4% (inactive); `CCCNCc1cc(OCC)c(OCC(=O)Nc2ccccc2)cc1Br`: 44% (active); `O=C(C[C@H]1CC[C@H]2[C@@H](COC[C@H](O)CN2C(=O)c2ccccc2F)O1)NCc1ccccc1`: 0.053% (inactive). Next, `Cc1ccc(OCC(=O)NC(C)c2ccccc2)c([N+](=O)[O-])n1` (stereo not given): 43.5% (active); `CCOC(=O)c1c(NC(=S)NC(=O)/C=C/c2cccs2)sc(C)c1C`: 0.207% (inactive); `COCC(=O)N1CCCCN2[C@H](CO)[C@H](c3ccc(C#Cc4ccc(OC)cc4)cc3)[C@H]2C1`: 0.2% (inactive). `CCC(=O)Nc1ccc2c(c1)C(=O)N(C)C[C@H](OC)[C@H](C)CN(C(=O)c1ccccc1F)[C@@H](C)CO2`: the activity (Tm shift, normalised) is 0.053% (inactive). Then `CCN(CC(=O)NC(=O)NCc1ccccc1)Cc1nc2ccccc2c(=O)[nH]1`, with 43% (active); and `COC(=O)C1=CN(c2c(C)cc(C)cc2C)C(N)=C(C#N)C1c1cccc(F)c1` (stereo not given), with -0.26% (inactive). `CCCCNC(=O)N1CCN(S(C)(=O)=O)CC1`: the activity (Tm shift, normalised) was 43% (active). In the case of `Cc1cc([N+](=O)[O-])ccc1NS(=O)(=O)c1ccccc1`, the activity (Tm shift, normalised) was 1.12% (inactive). Then `N#Cc1c(NC(=O)C2CCCO2)sc2c1CCCCC2` (stereo not given), with 0.476% (inactive); and `NC(=O)Nc1ccc(C(=O)OCC(=O)NC2CCCc3ccccc32)cc1` (stereo not given), with 43% (active); and `Cc1nnc(SC(C(=O)c2ccccc2)c2ccccc2)[nH]c1=O` (stereo not given), with 0.339% (inactive). As to `CCc1noc(C)c1C(=O)OCC(=O)c1ccc(NC(=O)CC(C)C)cc1`, the activity (Tm shift, normalised) was -0.332% (inactive). Next, `O=C(COC(=O)/C=C/c1ccc(Cl)cc1)NC1CCS(=O)(=O)C1` (stereo not given): 0.02% (inactive).

Take `CC(Sc1nncn1C)C(=O)Nc1cc(C(F)(F)F)ccc1N1CCOCC1` (stereo not given): the activity (Tm shift, normalised) is 43% (active).

With `COc1ccc(NC(=O)N[C@H]2C=C[C@H](CC(=O)NCc3ccccn3)O[C@H]2CO)cc1`, the activity (Tm shift, normalised) was 0.256% (inactive).

As for `CO[C@@H]1CN(C)C(=O)c2ccc(NC(=O)Nc3c(C)noc3C)cc2OC[C@H](C)N(CC2CC2)C[C@H]1C`, the activity (Tm shift, normalised) was 0.073% (inactive). `Cc1c(/C=N\NC(=O)c2cc3ccccc3o2)c2ccccc2n1C`: the activity (Tm shift, normalised) was 0.961% (inactive).

In the case of `C[C@@H]1CCCCO[C@H](CN(C)C(=O)Nc2ccc(C(F)(F)F)cc2)[C@@H](C)CN([C@@H](C)CO)C(=O)c2cc(NC(=O)Nc3cccc4ccccc34)ccc2O1`, the activity (Tm shift, normalised) was -0.177% (inactive). Next, `C[C@H](CO)N1C[C@H](C)[C@H](CN(C)C(=O)Nc2ccc3c(c2)OCO3)Oc2cc(C#Cc3ccncc3)ccc2S1(=O)=O`: -0.273% (inactive); `COCC#Cc1ccc([C@H]2[C@H]3CN(Cc4ccncc4)CCCCN3[C@H]2CO)cc1`: 0.633% (inactive); `CCN1CCN(C(=O)CCN2C(=O)c3ccccc3C2=O)CC1`: 44.1% (active). Next, `Cn1c2c(c(=O)n(C)c1=O)C(c1cccc(F)c1)C(C#N)=C(N)O2` (stereo not given): -0.167% (inactive); `O=C(C[C@H]1CC[C@H]2[C@@H](COC[C@H](O)CN2Cc2ccncc2)O1)NCC1CC1`: -0.243% (inactive). Then `CC(C)(C)S(=O)N1Cc2cc(C(=O)O)nc(-c3cccc(-c4cc5ccccc5o4)c3)c2[C@@H]1CCO` (stereo not given in full), with 0.231% (inactive). Turning to `CN(C)CCNC(=O)Cc1ccc([N+](=O)[O-])cc1`, the activity (Tm shift, normalised) was 0.505% (inactive). Then `CCC(=O)Nc1ccc2c(c1)OC[C@H](C)N(C(=O)Cc1cccnc1)C[C@@H](C)[C@@H](OC)CN(C)C2=O`, with -0.218% (inactive); and `CCCNC(=O)Nc1ccc2c(c1)C(=O)N(C)[C@H]1CC[C@H](CC(=O)NCC3CCCCC3)O[C@@H]1CO2`, with -0.32% (inactive); and `O=C(CSc1ccccc1)Nc1ccc(C(=O)Nc2cccc(O)c2)cc1`, with 42.3% (inactive). As for `CSc1ccc(CN(C)CC(=O)NCc2ccc(F)cc2)cc1`, the activity (Tm shift, normalised) was 0.292% (inactive). Then `N#Cc1cc([N+](=O)[O-])ccc1NC(=O)COC(=O)c1cnccn1`, with -0.067% (inactive); and `C[C@@H]1CN([C@@H](C)CO)C(=O)Cc2cc(NS(C)(=O)=O)ccc2O[C@H]1CN(C)S(=O)(=O)c1ccc(F)cc1`, with 0.13% (inactive); and `Cc1ccc(C(=O)N/C(=C/c2cccs2)C(=O)NCC2CCCO2)cc1` (stereo not given), with 42.9% (active). As to `O=C(NNC(=O)c1ccc(Cl)cc1Cl)c1cccs1`, the activity (Tm shift, normalised) was 43.3% (active).
